PubChem BioAssay (Tox21)
Records with an inconclusive call do not appear. Where a call stands in place of a potency, no number is given. Values without a mark were called inactive. Active and inactive are the calls of the source. Unless noted, the call rests on the fitted dose curve; in most records, active means well fitted curve in the direction sought with a large enough effect in the repeat runs; inconclusive means weak or mixed curves; inactive means no such curve, though single readings can be large; an effect the other way counts as inactive or inconclusive.

Legend:
[1] = qHTS assay to identify small molecule agonists of the NFkB signaling pathway - cell viability counter screen (AID 1159515; calls by dose curve; further: series mostly up to about 61 µM; nearly all actives have a fitted effect of over 55% in size)
Summary of the method: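 Parallel cytotoxicity counter screen in ME-180 cells carrying an NFkB-response-element beta-lactamase reporter, 2,000 cells/well. Compound exposure lasted 5 hr at 37 C, 5% CO2. Cell viability was quantified by CellTiter-Glo luminescence.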

[2] = qHTS assay to identify small molecule agonists of the endoplasmic reticulum stress response signaling pathway (AID 1159516; active means well fitted activation curve with a large enough effect in the signal ratio in the repeat runs, not every such curve was filed as active; the % refers to the signal ratio)
Summary of the method: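 Using a HeLa line with an ESRE-driven beta-lactamase gene, agonist activity was measured by FRET substrate fluorescence (460 and 530 nm emission) after cells were treated with compounds for 5 hr at 37 C and 5% CO2.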

[3] = qHTS assay to identify small molecule agonists of the endoplasmic reticulum stress response signaling pathway - cell viability counter screen (AID 1159517; calls by dose curve;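 further: HeLa cells carrying an ER stress response element beta-lactamase reporter; series mostly up to about 61 µM; nearly all actives have a fitted effect of over 50% in size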)
Summary of the method: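 After overnight attachment, ESRE-bla HeLa cells were treated with Tox21 library compounds for 5 hr. CellTiter-Glo luminescence, read 30 min post-addition at room temperature, reported viability.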

[4] = qHTS assay to identify small molecule antagonists of the retinoid-related orphan receptor gamma (ROR-gamma) signaling pathway - cell viability counter screen (AID 1159520); further: nearly all actives have a fitted effect of over 50% in size
Summary of the method: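 Cytotoxicity was read from cellular ATP (CellTiter-Glo luminescence) after 16 hr at 37 C with 1 uM doxycycline induction. The inducer was added 2 hr after compound transfer to Tet-on ROR gamma CHO cells.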

[5] = biological target: Nuclear receptor ROR-gamma (Homo sapiens) (UniProt P51449); experiment: qHTS assay to identify small molecule antagonists of the retinoid-related orphan receptor gamma (ROR-gamma) signaling pathway (AID 1159521;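 further: CHO cells with doxycycline inducible ROR-gamma driving an RORE luciferase reporter; top concentration of the series differs between compounds; nearly all actives have a fitted effect of over 50% in size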)
Summary of the method: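 CHO cells expressing RORγ under a TET-on promoter, luciferase under RORE control. Dox 1 uM final, 16 h; compounds added 2 h prior. Luminescence decrease measured.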

[6] = qHTS assay to identify small molecule agonists of the AP-1 signaling pathway - cell viability counter screen (AID 1159525; calls by dose curve; further: nearly all actives have a fitted effect of over 55% in size)
Summary of the method: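 Intracellular ATP by Cell Titer Glo luminescence (30 min, RT) in the same ME-180 AP-1-bla wells after the 5 h compound exposure at 37 °C. Normalised to tetra n-octyl ammonium bromide and DMSO controls.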

[7] = qHTS assay to identify small molecule agonists of the AP-1 signaling pathway (AID 1159526; calls by dose curve)
[8] = biological target: Retinoic acid receptor RXR-alpha (Homo sapiens) (UniProt P19793); experiment: qHTS assay to identify small molecule agonists of the RXR signaling pathway (AID 1159527; calls by dose curve; further: nearly all actives have a fitted effect of over 35% in size)
Summary of the method: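 Beta-lactamase reporter assay, agonist format. Engineered HEK 293T line, charcoal-stripped FBS at 2%, overnight (16 hr) exposure, fluorescence at 460 and 530 nm after 405 nm excitation.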

[9] = qHTS assay to identify small molecule agonists of the RXR signaling pathway - cell viability counter screen (AID 1159529);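 further: HEK 293T cells carrying an RXR-alpha UAS beta-lactamase reporter; series mostly up to about 77 µM; nearly all actives have a fitted effect of over 50% in size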
Summary of the method: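 Same-well viability check after the LiveBLAzer FRET read: CellTiter-Glo added, luminescence measured after 30 min at room temperature. Reporter HEK 293T cells had been treated with compounds for 16 hr following a 5 hr preincubation.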

[10] = qHTS assay to identify small molecule antagonists of the retinoid acid receptor (RAR) signaling pathway - cell viability counter screen (AID 1159551); further: nearly all actives have a fitted effect of over 35% in size
Summary of the method: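 ATP-based viability, C3RL4 cells, 6 h at 37 C with 1 uM final retinol co-added after compound; luminescence read 30 min post CellTiter-Glo, RT.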

[11] = qHTS assay to identify small molecule antagonists of the retinoic acid receptor (RAR) signaling pathway (AID 1159552; further: nearly all actives have a fitted effect of over 50% in size)
Summary of the method: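 Readout: luciferase luminescence, 30 min post-reagent at RT. Setup: C3RL4 RARE reporter cells, compounds plus retinol 1 uM final, 6 hr incubation at 37 C and 5% CO2.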

[12] = qHTS assay to identify small molecule agonists of the retinoic acid receptor (RAR) signaling pathway (AID 1159553); further: potency means the concentration at half of the fitted maximal effect
Summary of the method: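 Quantitative high-throughput format: the Tox21 10K library was tested on C3RL4 RARE-luciferase cells for 6 hr at 37 C and 5% CO2, with luminescence measured after a 30 min room-temperature reagent step.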

[13] = qHTS assay to identify small molecule agonists of the vitamin D receptor (VDR) signaling pathway - cell viability counter screen (AID 743224)
Summary of the method: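 Compounds were pin-transferred onto VDR-bla cells plated 4 h earlier; following 16 h incubation at 37C, cell viability was quantified by CellTiter-Glo luminescence after 30 min at room temperature.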

[14] = qHTS assay to identify small molecule agonists of the NFkB signaling pathway (AID 1159509; active means well fitted curve in the direction sought with a large enough effect in the signal ratio in the repeat runs, not every such curve was filed as active; the % refers to the signal ratio; further: series mostly up to about 61 µM)
Summary of the method: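 Readout: FRET fluorescence, 405 nm excitation, 460/530 nm emission; beta-lactamase expression disrupts FRET. Cells: ME-180 stably carrying NF-kB-driven bla reporter. Compound exposure 5 hr, 37 C, 5% CO2.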

[15] = qHTS assay to identify small molecule antagonists of the vitamin D receptor (VDR) signaling pathway - cell viability counter screen (AID 743225); further: nearly all actives have a fitted effect of over 50% in size
Summary of the method: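 Luminescent cell viability (CellTiter-Glo) in VDR-bla HEK 293T cells after 16 h compound exposure at 37C in the presence of 3 nM final 1-alpha,25-dihydroxy vitamin D3.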

Sequence of Retinoic acid receptor RXR-alpha (Homo sapiens) (P19793 whole entry, looked up): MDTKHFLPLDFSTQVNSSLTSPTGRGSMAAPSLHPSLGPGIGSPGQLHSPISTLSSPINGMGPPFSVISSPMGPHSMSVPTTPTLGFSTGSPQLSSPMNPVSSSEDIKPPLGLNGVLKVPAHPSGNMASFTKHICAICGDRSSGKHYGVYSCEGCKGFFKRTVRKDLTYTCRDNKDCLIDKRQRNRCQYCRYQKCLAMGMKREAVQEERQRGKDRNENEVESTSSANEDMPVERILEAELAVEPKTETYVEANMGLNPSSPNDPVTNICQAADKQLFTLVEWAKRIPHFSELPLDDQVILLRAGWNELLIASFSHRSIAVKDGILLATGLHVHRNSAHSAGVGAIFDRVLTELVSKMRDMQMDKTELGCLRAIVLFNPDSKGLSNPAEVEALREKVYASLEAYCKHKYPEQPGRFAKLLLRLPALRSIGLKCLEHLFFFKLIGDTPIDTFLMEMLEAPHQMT

SMILES	outcome [1]	outcome [2]	outcome [3]	outcome [4]	Potency [5]	Potency [6]	outcome [7]	Potency [8]	Potency [9]	outcome [10]	Potency [11]	Potency [12]	Potency [13]	outcome [14]	Potency [15]
CCOC(=O)[C@H](CCc1ccccc1)N[C@@H](C)C(=O)N1[C@H](C(=O)O)C[C@@H]2CCC[C@@H]21	inactive	inactive	inactive	inactive	inactive	inactive	inactive	inactive	inactive	inactive	inactive	inactive	–	–	–
O=C(CCCN1CCN(c2ccccn2)CC1)c1ccc(F)cc1	inactive	–	inactive	inactive	inactive	inactive	inactive	inactive	inactive	inactive	inactive	inactive	inactive	inactive	–
COC(=O)NN	inactive	–	inactive	inactive	inactive	inactive	inactive	inactive	inactive	inactive	–	inactive	inactive	inactive	inactive
NS(=O)(=O)c1cc(C(=O)O)cc(N2CCCC2)c1Oc1ccccc1	inactive	–	inactive	inactive	inactive	inactive	inactive	inactive	inactive	inactive	inactive	inactive	inactive	inactive	inactive
CC/C=C\CC/C=C/CO	inactive	inactive	inactive	inactive	inactive	inactive	inactive	inactive	inactive	inactive	inactive	inactive	inactive	–	–
CC(C)NC(=O)NC(C)C	inactive	–	inactive	inactive	inactive	inactive	inactive	–	inactive	inactive	inactive	969 nM (active)	inactive	inactive	inactive
COC(=O)CCSCCC(=O)OC	inactive	–	inactive	inactive	inactive	inactive	inactive	inactive	inactive	inactive	–	inactive	inactive	inactive	–
CN1CCN(c2cc3c(cc2F)c(=O)c(C(=O)O)cn3-c2ccc(F)cc2)CC1	inactive	–	inactive	inactive	inactive	inactive	inactive	inactive	inactive	inactive	inactive	inactive	inactive	inactive	–
NC(=O)c1ccc([N+](=O)[O-])cc1	inactive	inactive	inactive	inactive	inactive	inactive	inactive	inactive	inactive	inactive	inactive	inactive	inactive	–	–
CCCCCOC(=O)CCCCC	inactive	–	inactive	inactive	inactive	inactive	inactive	–	inactive	inactive	–	–	inactive	inactive	inactive
COc1ccc2c(c1)CCCC2=O	inactive	–	inactive	inactive	inactive	inactive	inactive	inactive	inactive	inactive	inactive	inactive	inactive	inactive	–
CC(=O)OC/C=C(\C)CC/C=C(\C)CCC=C(C)C	inactive	–	inactive	inactive	inactive	inactive	inactive	–	inactive	inactive	inactive	–	inactive	inactive	–
COC(=O)c1cc(C(=O)OC)cc(S(=O)(=O)O)c1	inactive	–	inactive	inactive	inactive	inactive	inactive	inactive	inactive	inactive	–	inactive	inactive	inactive	inactive
CN1C(=O)N(C)C(O)C1O (stereo not given)	inactive	–	inactive	inactive	inactive	inactive	inactive	inactive	inactive	inactive	inactive	–	inactive	inactive	inactive
CO[Si](CCCOCC1CO1)(OC)OC (stereo not given)	inactive	–	inactive	inactive	inactive	inactive	inactive	–	inactive	inactive	inactive	–	inactive	inactive	–
Cc1sccc1Br	inactive	inactive	inactive	inactive	inactive	inactive	inactive	inactive	inactive	inactive	inactive	inactive	inactive	–	inactive
CN1CC(=O)NC1=N	inactive	inactive	inactive	inactive	inactive	inactive	inactive	–	inactive	inactive	inactive	inactive	inactive	–	inactive
CC/C=C\CCOC(C)=O	inactive	inactive	inactive	inactive	inactive	inactive	inactive	inactive	inactive	inactive	inactive	inactive	inactive	–	inactive
CC(C)CCCC(C)N (stereo not given)	inactive	inactive	inactive	inactive	inactive	inactive	inactive	inactive	inactive	inactive	–	inactive	–	–	inactive
CCCN1CCCC[C@H]1C(=O)Nc1c(C)cccc1C	inactive	inactive	inactive	inactive	inactive	inactive	inactive	inactive	inactive	inactive	inactive	inactive	inactive	–	inactive
